MazEF act: activators of E. coli MazEF toxin-antitoxin RNase | AID 504720 | P0AE70 | FAM/BHQ RNA-DNA oligo cleavage fluorescence, 5 h | activation, % at 20 µM | 350,000 compounds, 0.32% hits; in the data active = activation above about 50%
Target sequence (P0AE70 whole entry, looked up): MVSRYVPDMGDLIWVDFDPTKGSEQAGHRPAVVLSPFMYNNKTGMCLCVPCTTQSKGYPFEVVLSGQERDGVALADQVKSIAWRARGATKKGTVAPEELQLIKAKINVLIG
PrPC surface inh: inhibitors of human cell surface prion protein PrPC. inhibition, % at 13.8 µM. TR-FRET read-out. P04156. 370,000 compounds, 0.43% hits. AID 720596; in the data active = inhibition above about 24%; note: 0% = median of the test wells and 100% = reference compound wells
PfHsp40 rescue: restores yeast growth despite PfHsp40 toxicity. growth rescue, % at 12.5 µM. S. cerevisiae expressing PfHsp40, growth rescue, ATP luminescence. 340,000 compounds, 0.68% hits. AID 504582; in the data active = growth rescue above about 28%, passing the limit was not always enough; inconclusive = no clear call, values can overlap the other calls;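 note: yeast W303a lacking pdr1 and pdr3 grown in galactose medium; growth measured after three days at 30 °C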
SSB-PriA inh: K. pneumoniae PriA-SSBct interaction inhibition; AlphaScreen SSBct-PriA binding, biotinylated peptide; inhibition, % at 33 µM; 430,000 compounds, 0.6% hits; AID 1272365; in the data active = inhibition mostly above about 37%, no sharp cut-off; inactive = mostly below about 20%;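 note: plate controls were negative control peptide for no effect and reference peptide for full effect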
PrP 5UTR inh: inhibition of PrP 5' UTR reporter expression; cell-based PrP 5' UTR mRNA reporter, plate reader; 340,000 compounds, 0.35% hits; AID 488862; inhibition, % (concentration not given with the values); in the data active = inhibition above about 52%; note: 0 = median of the neutral control wells
* = called active by the depositor; ? = inconclusive; · = no result shown; + = active, no number; ! = a repeat was not active. Shown are actives, neighbours in structure and some others; about 1.8% of the full set was active somewhere.

SMILES	MazEF act	PrPC surface inh	PfHsp40 rescue	SSB-PriA inh	PrP 5UTR inh
CCOC(=O)c1c(NS(=O)(=O)c2ccccc2)n(CCCOC)c2nc3ccccc3nc12	-3	-11	0	47*	-5
COc1ccccc1NC(=O)COC(=O)C12CC3CC(CC(Br)(C3)C1)C2	-3	8	0	-14	-11
O=C(O)/C=C/C(=O)Nc1ccccc1C(F)(F)F	·	·	·	0	·
O=C(CN1CCCc2ccccc21)N/N=C/c1ccccc1	23	-4	0	·	-61
Cc1ccccc1NC(=O)CSc1ncnc2sc(C)c(C)c12	·	·	·	4	·
CS(=O)(=O)N1CCCCC1c1cc(C(=O)Nc2ccc3c(c2)OCO3)no1 (stereo not given)	·	-3	·	·	·
S=C1Cc2ccccc2N1	-28	41*	0	25	0
COc1ccc(C(=O)N2CCN(C(=O)c3cc(OC)c(OC)c(OC)c3)CC2)cc1	7	-6	-1	-3	-8
CCOC(=O)c1c(NC(=O)CSc2nnc(CNc3ccc(F)cc3)o2)sc(C(C)=O)c1C	1	12	2	12	-28
O=C(NCC(c1cccs1)N1CCc2ccccc21)c1ccc2c(c1)OCO2 (stereo not given)	·	·	·	39*	·
COc1ccc(/C=C(\C#N)C(=O)OCC(=O)Nc2c(C)cccc2C)cc1	2	6	-1	-4	4
O=C(NCCCn1ccnc1)c1cc2n(n1)CCCO2	·	·	·	34*	·
Cc1ccc(-c2nc(C#N)c(N3CCCCC3)o2)cc1	-2	-8	0	87*!	-6
Cc1ccc2nc(N3C(=O)CNC3=S)sc2c1	1	17	2	4	-91
COC(=O)Nc1ccc(S(=O)(=O)NNC(=O)c2c(O)c3ccccc3[nH]c2=O)cc1	3	3	52*	-8	-45
Cc1ccc(/C=C2\SC(=S)N(CCC(=O)Nc3cccnc3)C2=O)cc1	82*	-1	-1	8	-10
CCOc1ccc(OCC(=O)Nc2ccc(OC)cc2)cc1	-5	12	0	-19	-1
Cc1nnc(SC(C)C#N)n1-c1ccccc1 (stereo not given)	-3	0	-1	-23	-22
COc1ccccc1Nc1ncccc1[N+](=O)[O-]	8	-15	-1	60*	-27
CCOC(=O)c1c(NS(=O)(=O)c2ccccc2)n(CCc2ccccc2)c2nc3ccccc3nc12	·	·	·	44	·
O=C(Nc1nc(-c2ccccn2)cs1)c1ccc2ncsc2c1	·	·	·	19	·
O=C(c1cccc(Cl)c1)N1CCN(c2ccc(-c3cccnc3)nn2)CC1	·	·	·	-15	·
N=C(N)c1ccc(/C=C/c2ccc(C(=N)N)cc2O)cc1	60*	-32	137*	6	-11
COc1ccc(OC)c(N=c2oc3c(OC)cccc3cc2C(=O)NCc2ccco2)c1	76*	2	-2	9	-18
CN(CCO)c1ccc(C=NNc2ccc([N+](=O)[O-])cc2S(=O)(=O)Nc2ccccc2C(=O)O)cc1	-11	-10	·	40*	·
SMILES	MazEF act	PrPC surface inh	PfHsp40 rescue	SSB-PriA inh	PrP 5UTR inh
COc1ccccc1N1CCN(C(=O)N[C@H]2CC(=O)N(c3ccc(F)cc3)C2)CC1	·	·	·	-7	·
O=C1CCCc2c1cc(-c1ccccc1)n2-c1ccc(O)cc1	-5	8	-2	-9	-12
CN(C)S(=O)(=O)c1ccc(C(=O)NNc2nc3c(F)cccc3s2)cc1	·	·	·	24	·
COc1cc(C(=O)Oc2c(CN3CCOCC3)cc(Cl)c3cccnc23)cc(OC)c1OC	-1	·	-1	87*	25
Cc1ccccc1NC(=S)NN=Cc1ccc(O)cc1O	·	·	·	50*	·
CN1CCN(N=Cc2c3ccccc3c(Cl)c3ccccc23)CC1	·	·	·	53*	·
CCOC(=O)NNc1ccc2nonc2c1[N+](=O)[O-]	13	·	124*	20	-21
O=C(NCCCn1ccnc1)C(=O)Nc1ccc(F)c(Cl)c1	·	·	·	15	·
O=C(CSc1ccccc1)NC1=NCCS1	5	-2	2	3	-12
CCCCCn1c(NS(=O)(=O)c2ccc3ccccc3c2)c(S(=O)(=O)c2ccc(C)cc2)c2nc3ccccc3nc21	·	·	·	62*	·
c1ccc(CCSc2nccn2-c2ccccc2)cc1	-3	2	1	62*	-37
COc1cccc(N/C=C/C(=O)c2ccc(C)cc2)c1	6	-1	-2	-45	-16
Cc1ccc(S(=O)(=O)N(C)c2ccc(C(=O)NCc3cccnc3)cc2)cc1	1	-4	2	39*	-5
O=C(Nc1ccc(Nc2ccc(-n3cccn3)nn2)cc1)c1ccccc1C(F)(F)F	·	·	·	5	·
COc1ccc2oc(=O)c(-c3csc(Nc4cccc(O)c4)n3)cc2c1	133*	-1	449*	-20	-85
CCC[C@H]1[C@@H](OC(=O)NC2CCCCC2)CC[C@@]23CCCN2C(=O)CCC[C@@H]13	·	8	·	·	·
O=C(c1cc2cc(F)ccc2s1)N1C2CCC1CC(S(=O)(=O)c1ccccc1)C2 (stereo not given)	·	·	·	77*	·
CCCN1CCCc2cc(CCNC(=O)C(=O)NCC)ccc21	·	·	·	24	·
CCCCCN(C(=O)CCC(=O)OCC(=O)N1CCCCC1CC)c1c(N)n(CCCC)c(=O)[nH]c1=O (stereo not given)	-1	-4	1	-3	-6
COC(=O)c1c(C)[nH]c(C(=O)COc2ccc3ccc(=O)oc3c2)c1C	-3	-7	-1	-8	·
COc1cc([C@@H]2CC=C(C(=O)O)[C@H](c3cccc(Cl)c3)N2S(=O)(=O)c2ccc(C)cc2)cc(OC)c1OC	3	3	0	-15	-20
C#CCn1cc(C=NNc2nc3ccccc3[nH]2)c2ccccc21	·	·	·	44*	·
COc1ccc(C)cc1NS(=O)(=O)c1ccc(-c2cnc(C3CC3)o2)cc1	1	23	1	-13	76*
O=C(CC1(O)C(=O)Nc2ccccc21)c1ccccc1 (stereo not given)	-42	0	0	-14	-20
Cc1ccc2c(c1)c(-c1ccccc1)c(-c1ccccc1)n2CC(O)CNC1CCCC1 (stereo not given)	·	·	·	61*	·
SMILES	MazEF act	PrPC surface inh	PfHsp40 rescue	SSB-PriA inh	PrP 5UTR inh
O=S(=O)(c1ccc2c(c1)CCCC2)N1CCC(Oc2cccnc2)CC1	·	·	·	4	·
O=C(Cc1ccc(F)cc1)NCCn1ncc2c(N3CCCC3)ncnc21	·	·	·	-2	·
COc1ccc(-c2cn(CCC(=O)NCc3ccc(C)cc3)c(-c3ccncc3)n2)cc1	-12	3	1	-3	-13
COCCn1c(SCC(=O)Nc2ccc(S(=O)(=O)N(C)C)cc2)nc2ccccc21	7	0	0	-7	-12
O=S(=O)(Cc1ccccc1)NCC1CCN(Cc2ccco2)CC1	·	·	·	-8	·
COC(=O)c1cc(Br)ccc1-c1ccc(/C=N/n2nnnc2N)o1	54*	-2	-1	·	-9
Nc1nc(N)c2cc([N+](=O)[O-])ccc2n1	12	-24	0	-4	-7
CC(=O)Nc1cccc(-c2csc(C(O)c3ccc(F)cc3)n2)c1 (stereo not given)	·	5	·	·	·
CCCCCN1CCCCC(NC(=O)c2ccc3ccccc3c2)C1=O (stereo not given)	·	12	·	·	·

Screens (PubChem BioAssay)
